Screens as filed in PubChem.
This is a sample that favours compounds with a hit; in the whole collection about 3.4% have one here.
PKM2 act: PKM2 (human) enzyme activation | purified PKM2, Kinase-Glo ATP luminescence, activation; response scale: 0% is enzyme alone, no compound | AID 1631 | Potency, µM (highest dose often 57.5 µM), for the others: at the highest dose activation, hits mostly activators | hit rate 0.34% among 260,000; note: % is set by controls: 0 for no effect and ±100 for the full control effect; nearly all actives have a fitted effect of over 55% in size
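Purified hPK-M2 (>95%) run at intermediate activity with 0.1 mM ADP and 0.5 mM PEP in 50 mM imidazole pH 7.2, KCl, MgCl2; 1 h room temperature. ATP formed read by Kinase-Glo luminescence; normalized to uninhibited and no-enzyme controls.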
VDR inh: blocks the human vitamin D receptor. P11473. VDR-SRC2-3 peptide fluorescence polarization, 2 h. Potency, µM, inactives show max response, negative = inhibition, actives largely listed as inhibitors. hit rate 0.93% among 400,000; note: % is set by controls: 0 for no effect and ±100 for the full control effect
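Reagent solutions, kept cold and dark, are dispensed first; compounds are then pinned in at 23 nl, plates briefly spun, and incubated 2 h at ambient temperature. Inhibition of VDR–SRC2-3 peptide binding is read by fluorescence polarization.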
PLK1 PBD block: PLK1 (human) polo-box domain binding inhibition | P53350 | Plk1 PBD binding of FITC phosphopeptide, fluorescence polarization | Potency, µM, without a hit: max response, negative = inhibition, usual class: inhibitors | hit rate 2.8% among 360,000; note: series mostly up to about 57 µM; % is set by controls: 0 for no effect and ±100 for the full control effect; nearly all actives have a fitted effect of over 65% in size
Target sequence (P53350 whole entry, looked up, the tested form may be a part): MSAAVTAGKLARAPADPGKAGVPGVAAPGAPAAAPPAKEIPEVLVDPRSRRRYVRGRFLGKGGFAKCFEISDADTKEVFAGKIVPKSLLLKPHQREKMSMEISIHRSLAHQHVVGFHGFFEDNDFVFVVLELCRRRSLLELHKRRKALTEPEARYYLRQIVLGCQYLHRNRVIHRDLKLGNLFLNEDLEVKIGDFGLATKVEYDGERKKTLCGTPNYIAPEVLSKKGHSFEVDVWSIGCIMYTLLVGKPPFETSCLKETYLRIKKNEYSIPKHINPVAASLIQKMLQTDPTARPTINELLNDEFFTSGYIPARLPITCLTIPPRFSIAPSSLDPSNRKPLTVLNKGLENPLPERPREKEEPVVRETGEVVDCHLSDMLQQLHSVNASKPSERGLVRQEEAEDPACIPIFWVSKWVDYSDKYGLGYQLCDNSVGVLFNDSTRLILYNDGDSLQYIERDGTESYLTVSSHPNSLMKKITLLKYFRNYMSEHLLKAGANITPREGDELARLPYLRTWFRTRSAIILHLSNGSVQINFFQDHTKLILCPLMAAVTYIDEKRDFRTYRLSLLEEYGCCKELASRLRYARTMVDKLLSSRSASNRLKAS
GLS inhibitor: glutaminase GLS (human) inhibition. O94925. GLS enzymatic activity, qHTS titration. Potency, µM (top dose mostly 45.5 µM), for inactives: at the highest dose activity change, negative = inhibition, usual class: inhibitors. hit rate 0.21% among 410,000. AID 624170; note: % is set by controls: 0 for no effect and ±100 for the full control effect
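hKGA in 45 mM KH2PO4 (pH 8.2), 0.02% Tween-20 with compound, then 1mM L-Glutamine (stock as added) plus glutamate oxidase/HRP/Amplex red coupling mix. Fluorescence read initially and after 30 min at RT; signal change reflects glutamate formation.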
Mito fusion yeast: mitochondrial division inhibition or fusion activation; S. cerevisiae fusion-defective mutant growth rescue, CellTiterGlo 48 h; hit rate 0.23% among 320,000; Potency, µM (doses to about 46.1 µM), inactives show at the highest dose growth rescue (activation), hits mostly activators; AID 485298; note: % of control where 0% means no effect; nearly all actives have a fitted effect of over 45% in size
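Growth-rescue viability read-out: after 48 h at the non-permissive 37C in glycerol/ethanol YPEG, yeast mitochondrial fusion mutants are measured by CellTiterGlo luminescence; compounds (23 nl pinned per well) restoring growth score as division inhibitors or fusion activators.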
GCN5L2 inh: inhibitors of human GCN5L2 histone acetyltransferase; Q92830; GCN5L2 HAT assay, ThioGlo1 CoA-SH fluorescence; Potency, µM (top dose mostly 58.9 µM), for inactives: at the top dose activity change, negative = inhibition, actives largely listed as inhibitors; hit rate 0.21% among 390,000; AID 504327; note: % is set by controls: 0 for no effect and ±100 for the full control effect
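qHTS, 1536-well. 20nM enzyme, pH 7.5 HEPES/EDTA/Tween-20 buffer; 15 min compound preinc., RT. Start: 75uM H3(1-25), 70uM AcCoA, 50uM ThioGlo1. Read Ex340/Em540 at t=0 (autofluorescence flag) and t=20 min.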
Numbers without * were called inactive; ? = inconclusive; / = no result shown; [ ] = another dose, or the depositor's remark. Calls come from the whole dose curve; as a rule, active = well fitted curve in the direction sought with a large enough effect; inconclusive = small, poorly fitted or top-dose-only effect, or another doubt; inactive = no such curve, though single readings can be large; an effect the other way counts as inactive or inconclusive. Potency is the fitted concentration of half-maximal effect.

SMILES | PKM2 act | VDR inh | PLK1 PBD block | GLS inhibitor | Mito fusion yeast | GCN5L2 inh
COc1ccc2c3c(n(C(=O)OC(C)(C)C)c2c1)C1CC=C(COC(C)=O)CN1CC3 (stereo unspecified) | / | / | -10.0% | / | / | /
CC1=C(C(=O)OCc2ccccc2)C(c2cccc(F)c2)NC(=O)N1 (stereo unspecified) | ? | 2.0% | -10.0% | 0.2% | 1.9% | -19.9%
CC1(C)Cc2ccccc2C(COc2ccccc2)=N1 | -30.2% | -18.9% | 26.7µM* | 68.0% | -8.6% | -17.1%
Nc1ncnc2c1nc(Br)n2[C@@H]1O[C@H]2COP(=O)(O)O[C@@H]2[C@@H]1O | / | 1.7% | / | / | / | 4.5%
c1ccc(CNc2cc(-c3ccoc3)ncn2)cc1 | / | 12.6µM* | / | / | / | -16.9%
COc1ccc(C2C3=C(CC(C)(C)CC3=O)Nc3c2c(=O)n(C)c(=O)n3C)cc1OC (stereo unspecified) | -0.7% | ? | 11.9µM* | 12.6µM* | 3.1% | -10.8%
CCCC[C@@H]1C=C(C(=O)O)[C@H](c2ccc(CC)cc2)N1S(=O)(=O)c1ccc(C)cc1 | / | -11.5% | -25.8% | 9.0% | / | -4.3%
CC(=O)Nc1cccc(/C(C)=N/Nc2ccc(S(=O)(=O)Nc3ccccc3C(=O)O)cc2[N+](=O)[O-])c1 | / | ? | 23.8µM* | ? | / | /
Cc1n[nH]c(=O)nc1NCC1CCCO1 (stereo unspecified) | 6.0% | -10.4% | 26.7µM* | -19.3% | -2.1% | -0.1%
CCCOC(=O)CSc1ncnc2sc3c(c12)CCC(C)C3 (stereo unspecified) | / | -11.2% | / | -15.9% | / | -3.9%
COc1cc(CNc2ccc(S(N)(=O)=O)cc2)ccc1OCc1ccccc1F | / | 9.3% | 0.6% | 11.2% | / | /
COc1ccc(-c2ccccc2)cc1NC(=O)C1(C)CCN1C(=O)C(C)C (stereo unspecified) | / | / | -6.6% | 1.9% | / | /
Cc1cccc(C)c1NC(=O)CN1CCCCCC1 | / | 2.7% | / | 24.0% | / | -0.9%
Oc1ccc(Br)cc1C=Nc1ccc(Cl)cc1 | 5.6% | -4.1% | 21.2µM* | 67.5% | -1.8% | -6.6%
CCOC(=O)CSC1=C(C#N)C(=O)NC(c2ccc(OC)cc2)S1 (stereo unspecified) | -15.8% | ? | 11.9µM* | 5.9% | 0.0% | ?
Cc1cccc(N2C(=O)/C(=C\c3ccc(C(=O)O)cc3)c3ccccc3C2=O)c1 | ? | ? | 6.7µM* | -24.4% | -2.3% | -6.1%
COc1ccc(CCC(=O)NCc2ccc3c(c2)OCO3)cc1 | / | 31.1% | -25.3% | -29.3% | -1.4% | -1.3%
COC(=O)c1c(NC(=O)/C(C#N)=C/c2ccccc2)sc2c1CCC2 | / | ? | / | 15.1% | / | -3.2%
COc1ccc(C(=O)/C(=C\c2ccco2)N2C=CC=CC2=C(C#N)C#N)cc1 | 24.6% | 39.8µM* | 21.2µM* | -11.7% | -18.4% | 0.0%
Cc1cc(C2=NNC(=NC3CC3)SC2)c(C)n1-c1ccccc1F | 2.5% | ? | 26.7µM* | 33.2% | -9.9% | -9.2%
Cc1cc2nc(CSc3ccccc3)cc(=O)n2[nH]1 | -7.1% | 12.8% | 21.2µM* | -2.3% | -4.9% | -11.5%
Nc1ccc(C(=O)N/N=C\c2ccc(OC(=O)c3ccccc3Cl)cc2)cc1 | -4.1% | -24.6% | -13.7% | 1.4% | 3.7% | -3.3%
O=C(c1ccco1)N1C(=O)c2cccc3cccc1c23 | 6.2% | -5.1% | 5.32µM* | -20.3% | 6.3% | -5.3%
Cc1ccc(-c2nnnn2-c2ccc(C)cc2)cc1 | -2.3% | ? | 16.8µM* | 0.0% | 0.8% | -2.2%
CCOC(=O)C1=C(C)Nc2ccccc2N=C1NC(=O)c1cc(C)on1 | / | 3.4% | 1.5% | 3.2% | -0.1% | -3.7%
SMILES | PKM2 act | VDR inh | PLK1 PBD block | GLS inhibitor | Mito fusion yeast | GCN5L2 inh
Cc1ccc(S(=O)(=O)N2CCN(C(=O)COC(=O)CSc3ccccc3)CC2)c(C)c1 | / | -24.9% | -5.4% | -2.1% | -6.2% | -4.4%
CCC(CC)C(=O)c1c[nH]c(C(=O)NCc2ccccn2)c1 | -1.8% | 17.6% | 1.4% | 10.9% | -3.1% | -7.9%
COc1cc(C(=S)N2CCOCC2)ccc1OC(=O)c1ccccc1C | -0.3%[11.5 µM] | 3.1% | -22.4% | 0.0% | -4.5% | -5.3%
O=C(CCS(=O)(=O)c1ccc(Br)cc1)NCCc1ccccc1 | / | 17.9% | 29.9µM* | -6.4% | 3.8% | -21.0%
Cc1sc(-n2c(C)cc(/C=N/n3cnnc3)c2C)c(C#N)c1C | 6.1% | ? | 16.8µM* | -20.8% | -0.2% | -8.4%
Cc1ccc(-c2c(C3C4C=CCC(C)C4C(=O)N3Cc3ccccc3)ccc3ccccc23)cc1 (stereo unspecified) | / | -16.3% | / | / | / | /
CCc1c(C(C)S(=O)(=O)c2ccc(C)cc2)[nH]c(=O)n1-c1ccc(C)cc1 (stereo unspecified) | 5.4% | ? | 26.7µM* | 7.2% | -4.3% | 1.5%
CC(C)N(C1=CC(=O)OC12CCCCC2)C(C)C | -2.7% | 34.4% | 3.5% | 2.0% | -2.9% | -6.5%
CCOc1cc(CNc2ccc(O)cc2)cc(Br)c1OCc1ccccc1F | -2.2% | 79.4µM* | -2.3% | 8.8% | 19.3% | -8.6%
Cc1c(C(=O)N2CCCCC2)c(S(=O)(=O)N(C)Cc2ccccc2)c(C)n1C | 0.0% | 7.0% | -4.9% | 0.5% | -8.1% | -6.0%
CCOc1nc(Nc2cc(Cl)ccc2OC)nc(OCC)n1 | -4.6% | 6.5% | -0.8% | 16.8% | -1.0% | 0.6%
Cc1ccc(C(=O)N/N=C/c2cccc(OC(=O)/C=C/c3ccco3)c2)cn1 | 13.5% | -11.8% | 26.7µM* | 12.6% | -11.3% | -12.0%
S=C(Nc1cccc2ccccc12)Nc1cccc2ccccc12 | / | -25.8% | -24.0% | -24.5% | / | /
Cc1ccc(NC(=O)c2sc3nc[nH]c(=O)c3c2C)cc1C | / | 18.1% | / | -4.7% | / | -6.6%
CC(C)N(C)Cc1nnnn1CC(=O)N(C)Cc1ccc(F)cc1 | 0.4%[11.5 µM] | -0.3% | 1.7% | -4.5% | 2.0% | -6.9%
COc1ccc(-c2nc3c(C#N)c[nH]n3c2NC2CCCC2)cc1 | / | 11.1% | / | 12.6µM* | / | -4.3%
COc1ccc(S(=O)(=O)Nc2ccc(O)c3ccccc23)cc1 | -7.2% | ? | 26.7µM* | 9.1% | -10.2% | -13.5%
CCCCOc1ccc(N(CC(=O)NC2CCCCC2)C(=O)c2snc(C(N)=O)c2N)cc1 | -2.8% | ? | 33.6µM* | -2.6% | -2.0% | -5.1%
CC(=O)c1ccc(NC(=O)COC(=O)c2ccccc2Nc2ccccc2)cc1 | 6.8% | ? | 26.7µM* | 10.3% | 6.8% | ?
